Experimental data from PubChem BioAssay (NCI).
The panel holds about 79,000 compounds, 15% with a hit somewhere; the sample as a whole holds those more often. Cut-off read from the data, not from the text of the source: active = growth inhibition above about 70%; inactive = the rest. Where a SMILES comes first, the peptide text is derived from it. Bridges are numbered along the chain shown (N, C = ends). [ ]: non-standard residue; d: D form. The star is where a group is joined. ξ: configuration not given here. ξNMePhe(4-NMe2) = CNC(Cc1ccc(N(C)C)cc1)C(=O)O; Picolinoyl(3-OH) = O=C(c1ncccc1O)*; ξPip(4-oxo) = O=C1CCNC(C(=O)O)C1; Phg = N[CH](C(=O)O)c1ccccc1; Abu = CC[CH](N)C(=O)O

Assays:
[1] = NCI Yeast Anticancer Drug Screen. Data for the rad50 strain (AID 155);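 note: 0% = growth of vehicle-only cultures of the same strain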; conditions: S. cerevisiae rad50 strain growth inhibition; at 50.0 µM; hits give high values
How it was run: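 Inhibition values express reduced yeast growth in compound-treated cultures relative to vehicle-treated controls.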

[2] = NCI Yeast Anticancer Drug Screen. Data for the mec2-1 strain (AID 157); conditions: S. cerevisiae mec2-1 strain, at 50.0 µM, hits give high values
How it was run: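 Test agents were screened against the mec2-1 yeast strain, with defined DNA repair or cell cycle alteration. Growth was scored as inhibition against vehicle-only controls.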

[3] = NCI Yeast Anticancer Drug Screen. Data for the sgs1 mgt1 strain (AID 161);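 note: 0% = growth of cultures given vehicle only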; conditions: S. cerevisiae sgs1 mgt1 strain, at 50.0 µM, hits give high values
How it was run: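 Genetically altered yeast, compound exposure, growth inhibition relative to vehicle.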

[4] = NCI Yeast Anticancer Drug Screen. Data for the cln2 rad14 strain (AID 165);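 note: 0% = growth equal to vehicle treated cultures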; conditions: S. cerevisiae cln2 rad14 strain, at 50.0 µM, hits give high values
How it was run: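 Growth of compound-exposed yeast (cln2 rad14 genotype) measured and expressed as inhibition relative to vehicle.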

[5] = NCI Yeast Anticancer Drug Screen. Data for the bub3 strain (AID 167); conditions: S. cerevisiae bub3 mutant strain, at 50.0 µM, hits give high values
How it was run: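 Steps: expose the mutant yeast strain to compound; grow alongside vehicle-treated cultures; measure growth; express inhibition against the vehicle cultures.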

[6] = NCI Yeast Anticancer Drug Screen. Data for the mlh1 rad18 strain (AID 175); conditions: S. cerevisiae mlh1 rad18 strain growth inhibition; at 50.0 µM; hits give high values
How it was run: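 In this whole-cell yeast screen, a strain with altered DNA damage repair is challenged with compound, and its growth is measured against matched vehicle-treated controls.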

Measured: growth inhibition

O=[N+]([O-])c1ccc(N=Nc2ccccc2)cc1
inactive: [1] 11.4% | [2] 12.2% | [3] -1.1% | [4] 21.2% | [5] -5.2% | [6] 14.8%

COc1cc2c3c(n(C)c(=O)c2cc1OC)-c1cc2c(cc1C3=O)OCO2
inactive: [1] 8.35% | [2] -15.2% | [3] -1.5% | [4] 53.3% | [5] -3.6% | [6] -16.1%

COC(=O)Nc1nc2ccc(C(=O)c3ccc(F)cc3)cc2[nH]1
inactive: [1] -9% | [2] -6.35% | [3] -30.2% | [4] -26.4% | [5] -17.5% | [6] -43.9%

Cc1nc2ccccc2c(C(=O)O)c1O
inactive: [1] 9.45% | [2] -10.2% | [3] 1.5% | [4] 6.65% | [5] 11.1% | [6] 19.9%

COC(=O)/C=C\C(=O)OC
inactive: [1] 16.1% | [2] 6.85% | [3] -15.1% | [4] -5.65% | [5] -10.3% | [6] 14.7%

COc1cc(/C=C(\C#N)C(=O)c2ccccc2)ccc1OCc1ccccc1
inactive: [1] -1.1% | [2] -18.8% | [3] -15.2% | [4] 1.25% | [5] -26.7% | [6] -18%

CCNc1nc2c(cnn2C)c(=O)[nH]1
inactive: [1] -16.6% | [2] 28.4% | [3] 4.4% | [4] -34.1% | [5] 28.1% | [6] 29.4%

CCC/C=C(/C(C)=O)C(=O)OCC
inactive: [1] 18.9% | [2] -4.6% | [3] -7% | [4] 0.2% | [5] -19.8% | [6] -6.75%

Nc1ncnc2[nH]ncc12
inactive: [1] -0.9% | [2] 25.5% | [3] 37% | [4] -2.6% | [5] 4.7% | [6] 14.1%

N#CC(=Nc1cccc(F)c1)C1=C(O)c2ccccc2C1=O
inactive: [1] 11.6% | [2] -2.6% | [3] 22.4% | [4] 27.6% | [5] 20.5% | [6] 18.8%

O=C1C[C@H](c2ccccc2)[C@H](c2ccccc2)C1
inactive: [1] 24.2% | [2] 4.85% | [3] 10.4% | [4] -4.25% | [5] -5.55% | [6] 9.8%

COc1cc(C(N)=O)cc(OC)c1OC
inactive: [1] 2.9% | [2] -9.5% | [3] -0.35% | [4] 4.9% | [5] 4.95% | [6] -2.65%

O=C(NN=C1CCCCC1)C(=O)NN=C1CCCCC1
inactive: [1] 34.1% | [2] 13.6% | [3] 13.5% | [4] -20.7% | [5] 10% | [6] 28.6%

CC1CCC(C(=O)O)N1 (stereo unspecified)
inactive: [1] 29.6% | [2] 6.5% | [3] 1.7% | [4] 4.45% | [5] -3.2% | [6] 6.65%

CC(=O)/C(Cc1ccccc1)=N/O
inactive: [1] 10.7% | [2] 4.55% | [3] 15.8% | [4] -4% | [5] -2.1% | [6] 2.15%

c1ncc2[nH]cnc2n1
inactive: [1] -14.6% | [2] -4.1% | [3] -11.6% | [4] -69.2% | [5] 8.15% | [6] 6.3%

CCS(=O)(=O)c1cc(=O)[nH]c(=O)[nH]1
inactive: [1] 22.1% | [2] 24.9% | [3] -30.9% | [4] 32.5% | [5] -1.45% | [6] -1.6%

CCC(=O)Oc1ccc(OC)cc1
inactive: [1] 23.1% | [2] -13.4% | [3] 2.9% | [4] 29.4% | [5] 3.9% | [6] 23.6%

Cc1ccc(C(=O)c2ccccc2)c(C)c1
inactive: [1] 8.65% | [2] -1.75% | [3] 0.6% | [4] -10.4% | [5] -2.5% | [6] 28.6%

COc1cc(C(=O)N/N=C/c2cccc([N+](=O)[O-])c2)cc(OC)c1OC
inactive: [1] -5.5% | [2] -13.4% | [3] -41.9% | [4] 24.4% | [5] -39.2% | [6] -64.5%

NC(=O)c1ccc(N=C(N)N=C(N)N)cc1
inactive: [1] 7.3% | [2] -15.6% | [3] -20% | [4] -36.2% | [5] -11.8% | [6] -2.05%

Cc1ncc(C#N)c(N)n1
inactive: [1] -24.9% | [2] -18% | [3] 12.9% | [4] -7.1% | [5] -3.05% | [6] -5.4%

CC1(C(=O)O)NC(C(=O)O)Cc2c1[nH]c1ccccc21 (stereo unspecified)
inactive: [1] 26.5% | [2] -13.2% | [3] 3.15% | [4] 3.65% | [5] 32.4% | [6] 13.3%

Oc1ccc2c(c1)OCC1(O)Cc3cc(O)c(O)cc3C21 (stereo unspecified)
inactive: [1] 3.9% | [2] -2.4% | [3] 10.3% | [4] 3.6% | [5] 9.75% | [6] -3.8%

CCC1NC(=O)C(NC(=O)c2ncccc2O)C(C)OC(=O)C(c2ccccc2)NC(=O)C2CC(=O)CCN2C(=O)C(Cc2ccc(N(C)C)cc2)N(C)C(=O)C2CCCN2C1=O (stereo unspecified) (tested in a mixture with another compound) ({Picolinoyl(3-OH)}-T[Abu]P[ξNMePhe(4-NMe2)][ξPip(4-oxo)][Phg]; ester 1-C; configuration not given here)
inactive: [1] 19.4% | [2] -5.15% | [3] 3.3% | [4] 20.7% | [5] 9.45% | [6] -14.7%

c1ccc2c(c1)Sc1ccccc1S2
inactive: [1] -6.95% | [2] 6.8% | [3] 22.1% | [4] -19.6% | [5] -3.6% | [6] -18.6%

COc1ccc(/C=C/c2cccc[n+]2C)cc1
inactive: [1] 1.35% | [2] 1.3% | [3] -7.1% | [4] 0.55% | [5] -9.9% | [6] -11.2%

COc1cc2nn(-c3ccccc3N)nc2cc1OC
inactive: [1] 19.4% | [2] 36.6% | [3] 48.2% | [4] 14.7% | [5] 52.2% | [6] 29.9%

C/C(=C\c1ccc([N+](=O)[O-])cc1)C(=O)O
inactive: [1] 23.6% | [2] 23.1% | [3] 19.2% | [4] 12.2% | [5] 31.4% | [6] 47.5%

CCCC[P+](c1ccccc1)(c1ccccc1)c1ccccc1
inactive: [1] 45.5% | [2] 40% | [3] 48.4% | [4] 37.2% | [5] 33.1% | [6] 65.2%

COCCOC(=O)c1ccc(C(C)C)cc1
inactive: [1] 8.8% | [2] 0.35% | [3] 0.2% | [4] -9.35% | [5] 2.75% | [6] -0.45%
